# Hit rate of the full screen: of about 390,000 compounds, about 4,700 (1.2%) were called active. Where a call stands in place of a potency, no number is given. Not shown: some 4% with an inconclusive outcome. Calls come from the whole dose curve; as a rule, active = well fitted inhibition curve with a large enough effect; inconclusive = small, poorly fitted or top-dose-only effect, or another doubt; inactive = no such curve, though single readings can be large or run the other way. Many of the other results were omitted from the sample, so actives are more common in it than they were.
# Molecular target: DNA polymerase eta (Homo sapiens) (UniProt Q9Y253)
# Assay: qHTS for Inhibitors of Polymerase Eta
# Conditions: recombinant Pol eta, fluorescent DNA replication assay; series mostly up to 114 µM
# From the text: The Y-family of DNA polymerases, such as Pol eta, are specifically involved in DNA repair. Pol eta copies undamaged DNA with a lower fidelity than other DNA-directed polymerases. However, it accurately replicates UV-damaged DNA; when thymine dimers are present, this polymerase inserts the complementary nucleotides in the newly synthesized DNA, thereby bypassing the lesion and suppressing the mutagenic effect of UV-induced DNA damage. […] Thus, while pol eta's (and most likely iota's) normal function is to protect humans against the deleterious consequences of DNA damage, under certain conditions they can have deleterious effects on human health. As a consequence, we propose to utilize a high throughput replication assay to identify small molecule inhibitors of pol eta. In a collaboration between the National Institute of Child Health & Human Development (NICHD) and NIH Chemical Genomics Center, a high-throughput, fluorescent screen was developed to screen the NIH Molecular Libraries Small Molecule Repository (MLSMR). This screen is used to identify inhibitors of pol eta. NIH Chemical Genomics Center [NCGC] NIH Molecular Libraries Probe Centers Network [MLPCN] MLPCN Grant: MH090825 Assay Submitter (PI): Roger Woodgate, NICHD)
# Three microliters of reagents (buffer in column 3 and 4 as negative control and 10 nM Pol eta in columns 1, 2, and 5-48) were dispensed into a 1,536-well black solid-bottomed plate. Compounds (23 nL) were transferred via Kalypsys pin tool equipped with 1536-pin array. The plates were then incubated for 15 min at room temperature, and 1 µL substrate (50 nM final concentration) was added to start the reaction and kinetically read twice at 0 min and 10 min on the Viewlux reader
# Potency is the fitted concentration of half-maximal effect.
# DNA polymerase eta (Homo sapiens), sequence (Q9Y253 whole entry, looked up): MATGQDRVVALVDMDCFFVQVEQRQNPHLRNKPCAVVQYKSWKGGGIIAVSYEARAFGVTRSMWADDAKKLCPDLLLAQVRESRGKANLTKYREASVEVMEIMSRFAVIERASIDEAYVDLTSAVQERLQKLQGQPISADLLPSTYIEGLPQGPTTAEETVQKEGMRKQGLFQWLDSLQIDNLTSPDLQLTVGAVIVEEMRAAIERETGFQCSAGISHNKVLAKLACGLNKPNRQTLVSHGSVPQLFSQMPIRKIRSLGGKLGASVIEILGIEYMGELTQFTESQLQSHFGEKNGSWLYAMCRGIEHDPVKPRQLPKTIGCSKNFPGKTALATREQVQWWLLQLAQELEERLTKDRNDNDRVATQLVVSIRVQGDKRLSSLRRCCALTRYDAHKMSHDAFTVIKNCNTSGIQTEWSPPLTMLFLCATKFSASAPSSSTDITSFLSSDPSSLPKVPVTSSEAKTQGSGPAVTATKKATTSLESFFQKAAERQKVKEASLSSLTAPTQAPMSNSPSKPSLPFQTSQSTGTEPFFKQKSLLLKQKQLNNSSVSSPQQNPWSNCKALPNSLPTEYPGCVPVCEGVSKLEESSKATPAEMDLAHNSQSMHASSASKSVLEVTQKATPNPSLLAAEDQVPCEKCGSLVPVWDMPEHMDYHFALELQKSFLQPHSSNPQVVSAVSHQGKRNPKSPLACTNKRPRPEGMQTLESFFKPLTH
row,Compound,Potency
1,Cc1ccc2onc(CC(=O)N3CCN(c4ccc(Cl)cc4)CC3)c2c1,inactive
2,O=C(CCc1cn(Cc2ccc(F)cc2)c2ccccc12)NC1CCCCC1,inactive
3,C/C(=N\Nc1cccc(C(=O)O)c1)c1ccc2c(c1)Nc1ccccc1S2,20 µM (active)
4,CN1CCN(C(=O)Cn2c(C(F)(F)F)nc3ccccc32)CC1,inactive
5,Cc1ccccc1NC(=O)c1c(NC(=O)c2ccccc2F)sc2c1CCC(C)C2 (stereo not drawn),inactive
6,CN1c2ccc(Cl)cc2-c2nc(SCC(=O)Nc3cc(F)ccc3F)ncc2S1(=O)=O,inactive
7,Cc1cccc(NC(=O)CSc2nc3c(oc4ccccc43)c(=O)n2-c2ccc(F)cc2)c1,inactive
8,O=C(O)C(c1ccccc1)N1C(=O)/C(=C\c2ccc(-c3cccc(Cl)c3)o2)SC1=S (stereo not drawn),44.7 µM (active)
9,Cc1ccc(S(=O)(=O)N2CCCC2C(=O)OCc2nc3sc(C)c(C)c3c(=O)[nH]2)cc1 (stereo not drawn),inactive
10,COc1cc(C)ccc1OCCSc1nc2ccc(NC(=O)c3ccc(C)cc3)cc2s1,inactive
11,CN(C)C(CNC(=O)c1ccc(OCc2cn3ccccc3n2)cc1)c1ccco1 (stereo not drawn),39.8 µM (active)
12,C=CCNC(=S)N1CCN(CCN=Cc2c(C)[nH]n(-c3ccc([N+](=O)[O-])cc3)c2=O)CC1,inactive
13,CC(C)C[C@H](NC(=O)[C@H](O)[C@H](N)Cc1ccccc1)C(=O)O,inactive
14,CCN(CCCNC(=O)c1cc2c(=O)n(CC)c3ccccc3c2s1)Cc1ccccc1,inactive
15,Cc1ccc(Cl)cc1N1CCN(C(=O)c2cnc3c(-c4ccc(F)cc4)c(C)nn3c2C)CC1,inactive
16,Cc1nn(Cc2ccc(F)cc2)c(C)c1NC(=O)c1cc(CC(C)C)on1,inactive
17,COc1ccc2oc(=O)c(-c3cn4c(n3)sc3cc(OC)ccc34)cc2c1,inactive
18,CCCCN1CC(c2nc3ccccc3n2CCCCOc2ccc(C)cc2C)CC1=O (stereo not drawn),inactive
19,CCCOc1cccc(C(=O)Nc2cccc(NC(=O)c3ccc(C(C)(C)C)cc3)c2)c1,inactive
20,O=C(CCc1ccccc1)NCc1ccc2c(c1)CCN2C(=O)c1ccccc1,inactive
21,CN(CCOc1ccccc1)Cc1nc2cc(Cl)ccc2c(=O)[nH]1,inactive
22,Cc1cc(C(=O)OCC(=O)NCc2ccco2)c(C)n1-c1ccccc1,14.1 µM (active)
23,O=C(CSc1nc(-c2cccc(F)c2)[nH]c1-c1ccccc1)Nc1ccc2c(c1)OCO2,inactive
24,CCn1c(SCC(=O)NCc2ccco2)nnc1-c1ccc(N)cc1,inactive
25,CC(C)Cn1c(=O)c2ccccc2n2c(CCC(=O)N3CCN(c4cccc(Cl)c4)CC3)nnc12,inactive
26,Cc1ccc2nc(CNC(=O)c3ccccc3)[nH]c2c1,inactive
27,COc1ccc(C(=O)CSc2c(C(C)C)cnc3c2c(=O)n(C)c(=O)n3C)cc1,inactive
28,Cc1ccc(-c2nn(-c3ccccc3)cc2/C=C2\SC(=S)N(CCCCCC(=O)O)C2=O)o1,44.7 µM (active)

# Reference: PubChem BioAssay AID588591 (National Center for Advancing Translational Sciences (NCATS), 2011)
